From the supplement of paper PMC8728848
Shown is part of a subset that was picked to be rich in the strongest signals.

Tests used:
Test in all cases: glycan array binding signal (z-score within array); higher = stronger binding
Details in all cases: glycan notation: IUPAC condensed, linker removed; mutation: D21K
[1] = molecular target: GalNAc(a1-3)GalNAc(b1-3)Gal(a1-4)Gal(b1-4)GlcNAc
Procedure, shortened: (§1)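 The Consortium for Functional Glycomics database supplied 3228 glycan arrays, of which those lacking an available protein sequence were dropped. The binding signal, a within-array Z-score, was averaged across arrays of the same protein sequence and across linkers. Negative scores can be read as non-binding.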

[2] = molecular target: GalNAc(b1-3)Gal(a1-4)Gal(b1-4)GlcNAc(b1-3)Gal(b1-4)Glc
Procedure, shortened: as §1

GalNAc(b1-3)GlcNAc = molecular target: GalNAc(b1-3)GlcNAc
Procedure, shortened: as §1

GalNAc3S(b1-4)GlcNAc = molecular target: GalNAc3S(b1-4)GlcNAc
Procedure, shortened: as §1

GalNAc4S6S(b1-4)GlcNAc = molecular target: GalNAc4S6S(b1-4)GlcNAc
Procedure, shortened: as §1

Glc(a1-6)Glc(a1-6)Glc = molecular target: Glc(a1-6)Glc(a1-6)Glc
Procedure, shortened: as §1

GlcA(b1-3)GlcNAc = molecular target: GlcA(b1-3)GlcNAc
Procedure, shortened: as §1

[3] = molecular target: GlcNAc(b1-2)[GlcNAc(b1-6)]Man(a1-6)[GlcNAc(b1-2)Man(a1-3)]Man(b1-4)GlcNAc(b1-4)GlcNAc
Procedure, shortened: as §1

GlcNAc(b1-3)Gal = molecular target: GlcNAc(b1-3)Gal
Procedure, shortened: as §1

GlcNAc(b1-3)Gal(b1-4)Glc = molecular target: GlcNAc(b1-3)Gal(b1-4)Glc
Procedure, shortened: as §1

[4] = molecular target: GlcNAc(b1-3)Gal(b1-4)GlcNAc
Procedure, shortened: as §1

[5] = molecular target: GlcNAc(b1-3)Gal(b1-4)GlcNAc(b1-3)Gal(b1-4)GlcNAc(b1-2)Man(a1-3)[GlcNAc(b1-3)Gal(b1-4)GlcNAc(b1-3)Gal(b1-4)GlcNAc(b1-2)Man(a1-6)]Man(b1-4)GlcNAc(b1-4)[Fuc(a1-6)]GlcNAc
Procedure, shortened: as §1

[6] = molecular target: GlcNAc(b1-3)Gal(b1-4)GlcNAc(b1-3)Gal(b1-4)GlcNAc(b1-3)Gal(b1-4)GlcNAc(b1-2)[GlcNAc(b1-3)Gal(b1-4)GlcNAc(b1-3)Gal(b1-4)GlcNAc(b1-3)Gal(b1-4)GlcNAc(b1-6)]Man(a1-6)[GlcNAc(b1-3)Gal(b1-4)GlcNAc(b1-3)Gal(b1-4)GlcNAc(b1-3)Gal(b1-4)GlcNAc(b1-2)Man(a1-3)]Man(b1-4)GlcNAc(b1-4)[Fuc(a1-6)]GlcNAc
Procedure, shortened: as §1

[7] = molecular target: GlcNAc(b1-3)Gal(b1-4)GlcNAc(b1-3)Gal(b1-4)GlcNAc(b1-3)Gal(b1-4)GlcNAc(b1-3)Gal(b1-4)GlcNAc(b1-2)[GlcNAc(b1-3)Gal(b1-4)GlcNAc(b1-3)Gal(b1-4)GlcNAc(b1-3)Gal(b1-4)GlcNAc(b1-3)Gal(b1-4)GlcNAc(b1-6)]Man(a1-6)[GlcNAc(b1-3)Gal(b1-4)GlcNAc(b1-3)Gal(b1-4)GlcNAc(b1-3)Gal(b1-4)GlcNAc(b1-3)Gal(b1-4)GlcNAc(b1-2)Man(a1-3)]Man(b1-4)GlcNAc(b1-4)[Fuc(a1-6)]GlcNAc
Procedure, shortened: as §1

[8] = molecular target: GlcNAc(b1-3)Gal(b1-4)GlcNAc(b1-6)[GlcNAc(b1-3)Gal(b1-3)]GalNAc
Procedure, shortened: as §1

[9] = molecular target: GlcNAc(b1-3)[GlcNAc(b1-4)][GlcNAc(b1-6)]GlcNAc
Procedure, shortened: as §1

[10] = molecular target: GlcNAc(b1-3)[GlcNAc(b1-6)]Gal(b1-4)GlcNAc
Procedure, shortened: as §1

[11] = molecular target: Neu5Ac(a2-3)Gal(b1-3)GlcNAc6S
Procedure, shortened: as §1

[12] = molecular target: Neu5Ac(a2-3)Gal(b1-4)GlcNAc(b1-3)Gal(b1-4)GlcNAc(b1-3)GalNAc
Procedure, shortened: as §1

[13] = molecular target: Neu5Ac(a2-3)Gal(b1-4)GlcNAc(b1-3)GalNAc
Procedure, shortened: as §1

[14] = molecular target: Neu5Ac(a2-6)Gal(b1-4)GlcNAc(b1-2)Man
Procedure, shortened: as §1

[15] = molecular target: Neu5Ac(a2-6)Gal(b1-4)GlcNAc(b1-2)Man(a1-3)[Neu5Ac(a2-3)Gal(b1-4)GlcNAc(b1-2)Man(a1-6)]Man(b1-4)GlcNAc(b1-4)GlcNAc
Procedure, shortened: as §1

[16] = molecular target: Neu5Ac(a2-6)Gal(b1-4)GlcNAc(b1-2)Man(a1-3)[Neu5Ac(a2-6)Gal(b1-4)GlcNAc(b1-2)Man(a1-6)]Man(b1-4)GlcNAc(b1-4)GlcNAc
Procedure, shortened: as §1

[17] = molecular target: Neu5Ac(a2-6)Gal(b1-4)GlcNAc(b1-2)[Neu5Ac(a2-6)Gal(b1-4)GlcNAc(b1-6)]Man(a1-6)[Neu5Ac(a2-6)Gal(b1-4)GlcNAc(b1-2)Man(a1-3)][GlcNAc(b1-4)]Man(b1-4)GlcNAc(b1-4)GlcNAc
Procedure, shortened: as §1

[18] = molecular target: Neu5Ac(a2-6)Gal(b1-4)GlcNAc(b1-3)Gal(b1-4)GlcNAc(b1-3)Gal(b1-4)GlcNAc
Procedure, shortened: as §1

[19] = molecular target: Neu5Ac(a2-6)Gal(b1-4)GlcNAc(b1-3)Gal(b1-4)GlcNAc(b1-3)GalNAc
Procedure, shortened: as §1

[20] = molecular target: Neu5Ac(a2-6)Gal(b1-4)GlcNAc(b1-3)GalNAc
Procedure, shortened: as §1

[21] = molecular target: Neu5Ac(a2-8)Neu5Ac(a2-3)Gal(b1-3)GalNAc(b1-4)[Neu5Ac(a2-8)Neu5Ac(a2-3)]Gal(b1-4)Glc
Procedure, shortened: as §1

Binder: KILRGVCKKIMRTFLRRISKKILTGKK [C7A (Sus scrofa)]
- glycan array binding signal (z-score) [1]: 0.64
- glycan array binding signal (z-score) [2]: 1.58
- glycan array binding signal (z-score) (GalNAc(b1-3)GlcNAc): -0.947
- glycan array binding signal (z-score) (GalNAc3S(b1-4)GlcNAc): 0.857
- glycan array binding signal (z-score) (GalNAc4S6S(b1-4)GlcNAc): 2.43
- glycan array binding signal (z-score) (Glc(a1-6)Glc(a1-6)Glc): -0.06
- glycan array binding signal (z-score) (GlcA(b1-3)GlcNAc): 0.609
- glycan array binding signal (z-score) [3]: -0.74
- glycan array binding signal (z-score) (GlcNAc(b1-3)Gal): -1.53
- glycan array binding signal (z-score) (GlcNAc(b1-3)Gal(b1-4)Glc): -0.83
- glycan array binding signal (z-score) [4]: -0.565
- glycan array binding signal (z-score) [5]: 2.43
- glycan array binding signal (z-score) [6]: 2.39
- glycan array binding signal (z-score) [7]: 2.49
- glycan array binding signal (z-score) [8]: -0.629
- glycan array binding signal (z-score) [9]: -0.24
- glycan array binding signal (z-score) [10]: 0.238
- glycan array binding signal (z-score) [11]: 1.71
- glycan array binding signal (z-score) [12]: 2.25
- glycan array binding signal (z-score) [13]: 0.438
- glycan array binding signal (z-score) [14]: -0.792
- glycan array binding signal (z-score) [15]: 0.295
- glycan array binding signal (z-score) [16]: 0.295
- glycan array binding signal (z-score) [17]: 0.348
- glycan array binding signal (z-score) [18]: 0.41
- glycan array binding signal (z-score) [19]: 0.528
- glycan array binding signal (z-score) [20]: 1.32
- glycan array binding signal (z-score) [21]: -0.48
